# Active and inactive are the calls of the source.
# How the values were obtained:
# Albumin (Bos taurus) = Albumin (Bos taurus) (UniProt P02769); assay: compounds binding labelled BSA control protein – biochemical, small-molecule microarray, Alexa647 label, 635/667 nm fluorescence, artefact control for SMM control protein annotation, profiling panel (AID 1118); conditions: BSA-A647 binding, fluorescence 635 nm, higher = more signal;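 further: score merges 667 nm emission intensity and signal-to-noise per printed compound spot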
# Chain of Albumin (Bos taurus) (P02769 whole entry, looked up): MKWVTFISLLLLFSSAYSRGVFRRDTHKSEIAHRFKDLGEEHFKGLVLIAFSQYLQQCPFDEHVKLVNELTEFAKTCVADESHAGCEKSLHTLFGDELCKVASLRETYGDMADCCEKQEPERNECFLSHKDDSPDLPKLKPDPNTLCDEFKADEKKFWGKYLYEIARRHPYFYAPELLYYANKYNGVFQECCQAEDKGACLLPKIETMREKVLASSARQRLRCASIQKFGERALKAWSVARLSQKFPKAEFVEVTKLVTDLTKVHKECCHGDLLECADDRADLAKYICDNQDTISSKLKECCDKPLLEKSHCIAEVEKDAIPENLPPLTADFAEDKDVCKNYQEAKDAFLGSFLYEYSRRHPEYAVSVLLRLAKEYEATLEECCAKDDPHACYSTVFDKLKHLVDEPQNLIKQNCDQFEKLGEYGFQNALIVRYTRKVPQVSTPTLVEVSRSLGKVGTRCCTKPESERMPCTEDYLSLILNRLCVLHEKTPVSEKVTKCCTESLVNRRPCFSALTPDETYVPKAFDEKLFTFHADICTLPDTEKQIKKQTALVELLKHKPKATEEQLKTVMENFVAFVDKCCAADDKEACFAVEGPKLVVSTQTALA
# [1] = probe aXIP binding to arrayed compounds – biochemical, NeuroSMM set, 635/667 nm fluorescence, primary screen (AID 1119); conditions: small-molecule microarray, higher = more signal, called active from +8 up or from −8 down;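 further: probe is the protein aXip251-270 applied at 1 µg/mL to compound-printed slides; binding of probe to printed compounds measured as 667 nm fluorescence plus signal to noise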
# [2] = probe aNOTCH3 binding on compound microarray – biochemical, small-molecule microarray, 635/667 nm fluorescence, primary screen (AID 1120); conditions: higher = more signal;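 further: probe is a biotin-tagged antibody raised against NOTCH3 rather than NOTCH3 protein; score merges spot fluorescence near 667 nm with spot signal to noise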
# [3] = probe aNOTCH2 binding on compound microarray – biochemical, small-molecule microarray, 635/667 nm fluorescence, primary screen (AID 1121); conditions: higher = more signal;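 further: score merges feature fluorescence read at 667 nm with its signal to noise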
# [4] = biological target: Carbonic anhydrase 2 (Homo sapiens) (UniProt P00918); assay: compounds binding carbonic anhydrase 2 – biochemical, small-molecule microarray, Alexa647-labelled CAII, profiling panel (AID 1122); conditions: CAII-A647 binding fluorescence, higher = more signal
# [5] = COS7 lysate on small-molecule microarray, probe aHis, 635 nm (AID 1123); conditions: COS7 cell lysate, fluorescence, higher = more signal;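 further: z-score combines 667nm fluorescence intensity with signal-to-noise per printed compound spot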
# [6] = probe aLAP1 signal on lysate-treated microarray – cell lysate, small-molecule microarray, COS7 lysate, primary screen (AID 1124); conditions: probe aLAP1, fluorescence, higher = more signal;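 further: lysate comes from COS7 cells expressing LAP1 and is applied at 0.3 µg/mL; score merges spot fluorescence near 667 nm with signal-to-noise over triplicate slides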
# Sam68 (KHDRBS1) = assay: compounds binding KHDRBS1 protein – biochemical, small-molecule microarray, 635 nm fluorescence, primary screen (AID 1125); conditions: higher = more signal;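 further: score merges 667 nm channel intensity with signal to noise over triplicate slides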
# [7] = system: Chordin-like protein 2 (CHRDL2); assay: compounds binding chordin-like 2 – biochemical, small-molecule microarray, 635 nm fluorescence, primary screen (AID 1126); conditions: fluorescence 635 nm, higher = more signal;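 further: printed compound slides probed with Chrdl2 protein at 4 µg/mL for 1 h at 4 C; score merges 667 nm emission intensity with signal to noise over three replicate slides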
# [8] = biological target: Concanavalin-A (Canavalia ensiformis) (UniProt P02866); assay: compounds binding concanavalin A lectin – biochemical, small-molecule microarray, Alexa647 label, 635 nm, artefact control for SMM control protein annotation, primary screen (AID 1127); conditions: ConA-A647 binding fluorescence, higher = more signal;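 further: z combines 667 nm emission intensity with signal-to-noise across three replicate slides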
# Chain of Concanavalin-A (Canavalia ensiformis) (P02866 whole entry, looked up): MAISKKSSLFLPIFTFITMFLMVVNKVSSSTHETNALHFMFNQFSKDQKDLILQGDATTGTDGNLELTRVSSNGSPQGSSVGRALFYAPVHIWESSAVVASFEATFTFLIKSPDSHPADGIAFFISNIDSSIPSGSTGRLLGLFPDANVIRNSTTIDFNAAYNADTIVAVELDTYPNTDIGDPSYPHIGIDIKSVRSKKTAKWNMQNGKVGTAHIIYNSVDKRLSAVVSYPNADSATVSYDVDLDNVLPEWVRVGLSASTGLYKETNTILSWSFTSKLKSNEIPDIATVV
# [9] = compounds binding Alexa647 anti-His antibody – biochemical, small-molecule microarray, 635 nm fluorescence, artefact control for SMM control protein annotation, primary screen (AID 1128); conditions: higher = more signal;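 further: score merges feature fluorescence with signal-to-noise for each printed compound spot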
# [10] = system: Human papillomavirus type 1a E7 protein (residues 1-88); assay: HPV1a E7 small-molecule binders, primary screen, biochemical, small-molecule microarray, residues 1-88, 635 nm (AID 1129); conditions: small-molecule microarray binding, fluorescence 635 nm; higher = more signal
# [11] = biological target: Focal adhesion kinase 1 (Homo sapiens) (UniProt Q05397); assay: PTK2 protein binding on printed compound slides – biochemical, small-molecule microarray, 635/667 nm fluorescence, BSA, DTT, primary screen (AID 1130); conditions: 635 nm fluorescence, higher = more signal;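 further: composite of spot emission at 667 nm and signal to noise over triplicate slides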
# Chain of Focal adhesion kinase 1 (Homo sapiens) (Q05397 whole entry, looked up): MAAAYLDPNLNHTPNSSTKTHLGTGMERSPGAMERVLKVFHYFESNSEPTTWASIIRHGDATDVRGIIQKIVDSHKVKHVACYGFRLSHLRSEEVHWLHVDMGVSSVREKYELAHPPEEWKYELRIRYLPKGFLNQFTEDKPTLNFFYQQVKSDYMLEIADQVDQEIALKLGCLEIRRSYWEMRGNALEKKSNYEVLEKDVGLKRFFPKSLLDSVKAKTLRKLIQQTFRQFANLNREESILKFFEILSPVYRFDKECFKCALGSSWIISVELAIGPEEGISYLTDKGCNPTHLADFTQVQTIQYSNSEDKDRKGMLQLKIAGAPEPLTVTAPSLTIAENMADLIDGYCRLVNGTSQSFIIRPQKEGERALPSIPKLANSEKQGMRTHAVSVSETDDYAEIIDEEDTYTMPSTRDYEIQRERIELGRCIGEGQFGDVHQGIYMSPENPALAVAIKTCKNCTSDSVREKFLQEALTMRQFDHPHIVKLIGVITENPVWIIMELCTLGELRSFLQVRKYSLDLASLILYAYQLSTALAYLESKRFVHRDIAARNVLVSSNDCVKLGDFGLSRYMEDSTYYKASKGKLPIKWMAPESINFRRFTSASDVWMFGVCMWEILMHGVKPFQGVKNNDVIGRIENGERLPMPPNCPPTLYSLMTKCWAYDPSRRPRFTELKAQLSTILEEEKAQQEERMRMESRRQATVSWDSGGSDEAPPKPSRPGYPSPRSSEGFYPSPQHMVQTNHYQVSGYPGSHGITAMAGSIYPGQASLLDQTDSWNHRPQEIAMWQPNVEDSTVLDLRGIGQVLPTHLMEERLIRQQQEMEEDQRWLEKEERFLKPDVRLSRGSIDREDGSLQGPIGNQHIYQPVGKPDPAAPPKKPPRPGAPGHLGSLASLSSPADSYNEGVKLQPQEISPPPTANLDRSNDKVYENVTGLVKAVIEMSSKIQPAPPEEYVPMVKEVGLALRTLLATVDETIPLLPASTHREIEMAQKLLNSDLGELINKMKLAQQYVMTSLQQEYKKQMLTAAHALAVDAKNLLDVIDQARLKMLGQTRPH
# [12] = system: Fibrinogen (Alexa647-labelled); assay: Alexa647-fibrinogen binding to printed small molecules – biochemical, small-molecule microarray, 635/667 nm fluorescence, artefact control for SMM control-protein annotation, profiling panel (AID 1131); conditions: fibrinogen-A647 binding fluorescence, higher = more signal;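 further: z-score merges 667 nm fluorescence with per-spot signal-to-noise over triplicate slides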
# [13] = biological target: Follistatin (Homo sapiens) (UniProt P19883); assay: FST protein binding to printed compounds – biochemical, small-molecule microarray, 635/667 nm fluorescence, primary screen (AID 1132); conditions: 635 nm fluorescence, higher = more signal
# Chain of Follistatin (Homo sapiens) (P19883 whole entry, looked up): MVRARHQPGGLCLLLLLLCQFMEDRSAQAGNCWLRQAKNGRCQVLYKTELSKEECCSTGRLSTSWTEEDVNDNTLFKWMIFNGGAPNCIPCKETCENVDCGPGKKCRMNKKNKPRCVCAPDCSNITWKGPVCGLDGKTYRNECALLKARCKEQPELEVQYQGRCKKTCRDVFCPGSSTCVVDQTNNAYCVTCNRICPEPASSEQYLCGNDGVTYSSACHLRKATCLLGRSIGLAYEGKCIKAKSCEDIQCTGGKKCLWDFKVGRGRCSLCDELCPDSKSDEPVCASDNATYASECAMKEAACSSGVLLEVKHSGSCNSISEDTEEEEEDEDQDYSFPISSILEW
# [14] = biological target: Fibroblast growth factor 2 (Homo sapiens) (UniProt P09038); assay: basic fibroblast growth factor binding to printed compounds – biochemical, small-molecule microarray, 635/667 nm fluorescence, primary screen (AID 1133); conditions: FGF2, fluorescence 635/667, higher = more signal
# Chain of Fibroblast growth factor 2 (Homo sapiens) (P09038 whole entry, looked up): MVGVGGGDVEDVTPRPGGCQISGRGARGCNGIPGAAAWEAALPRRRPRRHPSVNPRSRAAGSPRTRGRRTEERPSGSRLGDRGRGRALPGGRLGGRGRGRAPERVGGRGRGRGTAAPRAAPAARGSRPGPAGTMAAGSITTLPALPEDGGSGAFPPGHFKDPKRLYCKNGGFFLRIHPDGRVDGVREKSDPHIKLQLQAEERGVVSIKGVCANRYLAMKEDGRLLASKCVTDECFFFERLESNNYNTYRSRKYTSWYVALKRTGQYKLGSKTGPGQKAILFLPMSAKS
# [15] = JC-1 mitochondrial potential readout, lung cancer cells – cell-based, A549, JC-1 fluorescence, basal, 24 h, 100 nL, profiling panel (AID 1138); conditions: higher = more signal;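 further: A549 lung adenocarcinoma cells under basal conditions with no added stimulus; test concentration not given here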
# Lefty1 = Lefty1 protein binding to printed compounds – biochemical, small-molecule microarray, 635/667 nm fluorescence, primary screen (AID 1139); conditions: fluorescence 635/667, higher = more signal
# [16] = system: wheat germ agglutinin (Triticum aestivum), Alexa647-labelled; assay: Alexa647-WGA lectin binding to printed small molecules – biochemical, small-molecule microarray, 635/667 nm fluorescence, artefact control for SMM control-protein annotation, profiling panel (AID 1140); conditions: WGA-A647 binding, 635 nm fluorescence, higher = more signal;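 further: score merges 667 nm feature emission with signal to noise over triplicate slides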
# [17] = biological target: Luciferin 4-monooxygenase (Photinus pyralis) (UniProt P08659); assay: inhibition of purified Photinus pyralis luciferase – biochemical, luminescence, purified enzyme, 2006 set, primary screen (AID 1141); conditions: purified firefly luciferase, SteadyGlo luminescence, 30 min; higher = more signal, called active from +8 up or from −8 down;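 further: cell-free assay with purified firefly luciferase at 100 ng per well in PBS; test concentration not given here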
# Chain of Luciferin 4-monooxygenase (Photinus pyralis) (P08659 whole entry, looked up): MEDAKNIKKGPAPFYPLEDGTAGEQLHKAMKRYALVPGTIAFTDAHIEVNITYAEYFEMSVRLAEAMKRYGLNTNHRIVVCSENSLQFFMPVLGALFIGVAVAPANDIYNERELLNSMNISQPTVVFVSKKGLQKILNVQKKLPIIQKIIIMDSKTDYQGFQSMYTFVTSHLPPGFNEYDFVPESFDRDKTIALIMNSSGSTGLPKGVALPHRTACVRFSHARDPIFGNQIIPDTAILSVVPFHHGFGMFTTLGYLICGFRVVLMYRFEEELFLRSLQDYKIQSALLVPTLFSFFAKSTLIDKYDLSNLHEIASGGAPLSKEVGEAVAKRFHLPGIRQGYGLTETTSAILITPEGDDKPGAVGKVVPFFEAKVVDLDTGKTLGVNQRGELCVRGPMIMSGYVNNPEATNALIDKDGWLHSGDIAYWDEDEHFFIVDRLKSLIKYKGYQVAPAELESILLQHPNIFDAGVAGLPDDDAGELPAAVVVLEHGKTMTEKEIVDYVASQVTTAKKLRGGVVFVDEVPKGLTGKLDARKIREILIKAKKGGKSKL
Compound,composite z-score (Albumin (Bos taurus)),composite Z-score [1],composite z-score [2],composite z-score [3],composite z-score [4],composite z-score [5],composite z-score [6],composite z-score (Sam68 (KHDRBS1)),composite z-score [7],composite z-score [8],composite z-score [9],composite z-score [10],composite z-score [11],composite z-score [12],composite z-score [13],composite z-score [14],z-score [15],composite z-score (Lefty1),composite z-score [16],z-score [17]
[N-]=[N+]=NCc1ccccc1[C@@H]1OC(c2ccc(OCCCO)cc2)=N[C@]1(CCS(=O)(=O)c1ccccc1)C(N)=O,0.0943,0.466 (inactive),0.369,0.0703,0.637,3.29,0.247,1.28,1.1,0.971,3.49,1.27,1.21,0.973,1.44,1.83,-0.528,0.616,1.09,-2.98 (inactive)
CCCC=C(CCC)[C@@H](NC(=O)OCC(C)C)c1ccccc1,0.923,-0.254 (inactive),1.03,-0.0141,0.611,1.6,-0.182,1.31,-1.42,1.1,0.665,1.15,0.172,0.471,0.978,0.16,-0.138,0.822,0.126,0.936 (inactive)
C=CCC(OC(C)=O)[C@@H]1[C@@H](N(Cc2ccc(-c3cccc(C(F)(F)F)c3)o2)C(=O)Cc2ccc(OC)cc2)c2cc(OCCCO)ccc2N1C(=O)c1ccc2ccccc2c1 (stereo not given in full),0.268,-0.616 (inactive),0.0423,-0.131,0.228,1.14,-0.0744,-0.651,-0.0916,-0.471,-0.448,-0.811,-0.198,-1,0.776,-0.522,-0.322,0.199,-0.145,0.535 (inactive)
CC=CC(O)C1C=CC2C(=O)N(C)C(=O)C2N1N(c1ccccc1)c1ccccc1 (stereo not given),0.803,-0.222 (inactive),0.0864,0.0843,0.837,-0.213,0.198,-0.113,0.686,0.555,0.573,-0.226,0.0652,0.241,0.803,-0.024,1.32,0.212,0.318,1.36 (inactive)
C=CC[C@]1(C(=O)N2CCOCC2)N=C(c2ccc(OCCCO)cc2)O[C@H]1c1ccccc1N=[N+]=[N-],0.561,0.193 (inactive),0.298,-0.0896,0.751,2.77,0.647,1.29,-0.521,1.09,2.08,1.26,0.804,0.979,1.14,0.287,-0.0671,-0.0598,1.37,-10.7 (active)
Cc1c(NC(=O)/C(C#N)=C/c2cccc([N+](=O)[O-])c2)c(=O)n(-c2ccccc2)n1C,0.48,-0.449 (inactive),0.0934,0.993,0.792,0.719,0.861,0.928,0.393,0.456,0.551,1.02,-0.148,0.985,0.7,0.793,0.365,0.931,0.441,-1.09 (inactive)
O=C1OCCC=C[C@H]2OC34C=CCN(Cn5nnc6ccccc65)C(=O)[C@H]3N(CCO)C(=O)[C@@H]4C12 (stereo not given in full),0.995,0.6 (inactive),-0.475,-0.227,0.866,-0.403,-0.38,-0.75,-1.75,-1.75,-0.459,-0.566,-0.225,-0.934,-0.851,-1.3,-0.758,-1.31,0.522,0.612 (inactive)
OB1C=CCC(CCc2ccccc2)O1 (stereo not given),-0.923,-0.601 (inactive),-0.191,-0.153,-0.498,-0.622,-0.803,-1.31,0.317,-1.34,-0.837,-0.692,-0.153,-0.894,0.0417,0.712,1.13,-0.732,-0.477,-1.83 (inactive)
[N-]=[N+]=NCc1ccccc1[C@H]1OC(c2ccc(OCCCO)cc2)=N[C@@]1(Cc1ccccc1)C(=O)N1CCCCC1,0.515,-0.34 (inactive),0.234,-0.133,0.591,2.32,0.284,1.29,-0.237,1.08,0.777,1.23,0.795,1,1.45,1.52,0.779,0.944,0.834,0.486 (inactive)
O=C1C2C=CC(C(O)C=Cc3ccc([N+](=O)[O-])cc3)N(Nc3ccccc3F)C2C(=O)N1c1ccccc1 (stereo not given),0.868,0.139 (inactive),0.127,-0.147,0.651,2.31,0.885,1.3,0.0612,1.15,1.41,1.23,0.545,0.995,1.11,0.211,-0.607,0.522,1,-0.252 (inactive)
COc1ccc(C#Cc2ccc3c(c2)[C@]2(C(=O)N3)[C@H](c3ccc(O)cc3)N3[C@H](c4ccccc4)[C@H](c4ccccc4)OC(=O)[C@H]3[C@@H]2C(=O)N2CCc3cc(OC)c(OC)cc3C2)cc1,0.719,1.39 (inactive),0.0196,-0.12,0.459,1.33,0.326,1.31,0.356,1.12,0.645,1.19,0.174,0.933,1.15,1.36,-0.577,1.12,0.384,-0.798 (inactive)
COc1ccc([Si](C)(C)[C@@H]2[C@@H](CCn3cc([C@H](O)c4ccccc4)nn3)O[C@]3(C(=O)N(Cc4cccc(N5CCC5=O)c4)c4ccccc43)[C@H]2C)cc1,-0.185,-0.0405 (inactive),-0.152,-0.0598,-0.105,0.288,0.0413,-0.233,0.422,0.0651,0.963,0.227,-0.285,0.119,1.15,1.06,2.21,0.0197,0.187,0.258 (inactive)
C=CC[C@]1(C(N)=O)N=C(c2ccc(OCCCO)cc2)O[C@H]1c1ccccc1,0.34,0.15 (inactive),-0.0284,0.102,0.779,0.916,-0.137,-0.188,0.204,0.721,1.3,1.08,0.784,0.691,0.482,0.17,-0.852,-0.664,0.417,0.004 (inactive)
NCCCCCNC(=O)[C@H]1C[C@H]2C(=O)N3CCC[C@H]3C(=O)N2[C@H]1c1ccc(O)cc1,0.851,1.56 (inactive),0.489,-0.0024,0.445,0.676,0.0612,1.33,0.464,1.17,0.695,1.15,0.223,0.894,1.34,1.35,-0.373,1.1,0.781,-0.462 (inactive)
COc1ccc([Si](C)(C)[C@@H]2[C@@H](CC(=O)N3Cc4ccccc4C[C@H]3CO)O[C@]3(C(=O)N(Cc4cccc(N5CCC5=O)c4)c4ccccc43)[C@H]2C)cc1,-0.147,0.3 (inactive),0.16,-0.117,0.283,1.15,0.0905,1.22,0.711,0.961,0.887,1.12,0.366,0.357,1.22,1.01,-0.256,1.02,0.696,-0.106 (inactive)
O=C1NC(=O)C2C1C=CC(C(O)c1ccc(-c3ccccc3)s1)N2Nc1ccc(Cl)cc1Cl (stereo not given),0.924,1.1 (inactive),0.0979,-0.0611,0.759,2.82,1.2,1.33,-0.717,1.06,0.752,1.11,1.06,0.934,0.833,-0.91,-0.536,0.127,0.865,-0.289 (inactive)
C=C(C(=O)CC[C@H](OC(C)=O)c1ccccc1OCCO)C(C)C,0.0421,-0.361 (inactive),0.029,-0.0325,-0.371,-0.754,1.87,-0.4,-0.163,-0.104,-0.29,-0.936,-0.385,-0.262,1.25,0.38,-1.25,0.696,-0.209,0.168 (inactive)
